# Experimental data from PubChem BioAssay AID485346 (Sanford-Burnham Center for Chemical Genomics, 2010).
# The campaign covered roughly 330,000 compounds. About 10,000 (3%) were called active.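 How the source made its calls: active means inhibition of at least 50% at 8 µM in the primary screen; inactive means the rest.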 Shown is part of a subset that was picked to be rich in actives.
# Target: Protein Mdm4 (Homo sapiens) + E3 ubiquitin-protein ligase Mdm2 (Homo sapiens) (UniProt O15151+Q00987)
# Experiment: disruptors of Mdm2/MdmX RING complex – cell-based, luminescence, split luciferase, SaOS-2, uHTS, primary screen (AID 485346)
# Details: SaOS-2 split-luciferase Mdm2/MdmX complementation, at 8 µM, stronger effect = higher value
# Chain of Protein Mdm4 (Homo sapiens) + E3 ubiquitin-protein ligase Mdm2 (Homo sapiens) (O15151 whole entry, looked up): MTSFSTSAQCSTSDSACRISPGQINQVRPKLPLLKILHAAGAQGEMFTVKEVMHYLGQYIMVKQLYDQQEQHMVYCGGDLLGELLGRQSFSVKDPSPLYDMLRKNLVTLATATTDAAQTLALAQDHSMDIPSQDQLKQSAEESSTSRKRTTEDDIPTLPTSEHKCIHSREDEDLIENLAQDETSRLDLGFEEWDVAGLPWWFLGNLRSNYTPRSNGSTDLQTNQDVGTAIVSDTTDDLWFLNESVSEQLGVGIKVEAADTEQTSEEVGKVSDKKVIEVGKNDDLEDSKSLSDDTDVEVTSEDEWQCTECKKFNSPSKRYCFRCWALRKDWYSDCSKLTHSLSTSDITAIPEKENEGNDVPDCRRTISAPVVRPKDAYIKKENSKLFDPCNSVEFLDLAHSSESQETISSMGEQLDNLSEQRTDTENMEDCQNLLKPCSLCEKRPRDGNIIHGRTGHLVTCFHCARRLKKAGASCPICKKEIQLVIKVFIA
# Chain of Protein Mdm4 (Homo sapiens) + E3 ubiquitin-protein ligase Mdm2 (Homo sapiens) (Q00987 whole entry, looked up): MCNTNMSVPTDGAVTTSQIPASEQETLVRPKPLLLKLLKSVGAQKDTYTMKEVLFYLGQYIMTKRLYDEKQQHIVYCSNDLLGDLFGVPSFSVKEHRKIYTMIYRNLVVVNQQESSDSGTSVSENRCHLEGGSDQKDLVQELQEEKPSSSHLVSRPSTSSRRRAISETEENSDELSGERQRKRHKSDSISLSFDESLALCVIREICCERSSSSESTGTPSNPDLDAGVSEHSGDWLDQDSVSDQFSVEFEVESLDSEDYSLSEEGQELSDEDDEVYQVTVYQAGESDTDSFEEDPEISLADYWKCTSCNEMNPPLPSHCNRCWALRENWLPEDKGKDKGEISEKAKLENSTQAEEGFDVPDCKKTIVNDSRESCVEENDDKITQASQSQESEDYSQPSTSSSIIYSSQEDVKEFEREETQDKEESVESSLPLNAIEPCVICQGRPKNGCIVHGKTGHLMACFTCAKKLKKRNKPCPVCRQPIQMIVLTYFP
row,Structure (SMILES),inhibition
1,Cc1cc(C)n2nc(C(=O)OCC(=O)N(C)CC(=O)Nc3ccc(F)cc3)nc2n1,-1.93% (inactive)
2,CCN(CC(=O)Nc1c(F)cccc1F)C(=O)c1ccc(-c2ccccc2)cc1,-3.86% (inactive)
3,CC1=C/C(=N\OS(=O)(=O)c2ccccc2)C=CC1=O,89.3% (active)
4,COc1ccc(N2CC(NS(=O)(=O)c3ccc4ccccc4c3)CC2=O)cc1 (stereo unspecified),4.41% (inactive)
5,Cc1ccccc1CNC(=O)CCC(=O)N1Cc2ccccc2Oc2ncccc21,18.7% (inactive)
6,Cc1csc(NC(=O)C2CCN(S(=O)(=O)c3ccccc3)CC2)n1,-1.69% (inactive)
7,N#Cc1cccc(NC(=O)C2CCCN(C(=O)c3ccc(Cl)cc3)C2)c1 (stereo unspecified),27.2% (inactive)
8,Cc1[nH]c(=O)c(C(=O)/C=C/c2ccccc2)c2c1CCCC2,70.9% (active)
9,CCCCNC(=O)C(C)N(CCN(C)C)C(=O)CCCN1C(=O)NC(c2ccc(Cl)cc2)C(C(=O)OCc2ccccc2)=C1C (stereo unspecified),84.8% (active)
10,O=C(NCc1ccncc1)c1cccc(NS(=O)(=O)c2ccc(F)c(F)c2)c1,-23.7% (inactive)
11,COC(=O)c1ccccc1NC(=O)C1CC(=O)N(c2ccc(OC)cc2)C1 (stereo unspecified),15.5% (inactive)
12,Cc1cc(C)nc(NC(=O)/C=C/c2ccc(Cl)cc2)n1,6.82% (inactive)
13,C=CCC[C@H](Cc1ccc(F)cc1)C(=O)OC[C@H](C)NC(=O)[C@H](CC=C)CC(=O)N(CCO)Cc1ccccc1,-2.85% (inactive)
14,C=CC[C@@H](Cc1ccc(F)cc1)C(=O)OC[C@H]1CCCN1C(=O)[C@H](CC=C)CC(=O)N(CCO)Cc1ccccc1,38.8% (inactive)
15,FC(F)(F)Oc1ccc(-c2cn3cccnc3n2)cc1,-41.1% (inactive)
16,CSc1nc2c(c(=O)[nH]1)C(c1cccc(Cl)c1Cl)CC(=O)N2 (stereo unspecified),-2.71% (inactive)
17,CN=C(NC#N)NCCSCc1nc[nH]c1C,2.92% (inactive)
18,O=C(CNC(=O)c1ccccc1F)OCC(=O)c1c[nH]c2ccccc12,6.82% (inactive)
19,COc1ccc(Nc2oc(-c3ccccc3Cl)nc2C#N)cc1,59.3% (active)
20,Cc1ccc(C(=O)O)cc1S(=O)(=O)NCC1CCCO1 (stereo unspecified),-63.3% (inactive)
21,O=C(CCNC(=O)c1ccc(Cl)cc1)NC1CCCc2ccccc21 (stereo unspecified),82.7% (active)
22,C=CS(=O)c1sc(Cl)c(N2CCOCC2)c1[N+](=O)[O-] (stereo unspecified),25.9% (inactive)
23,CC(C)(C)n1nnc(CCc2nnn(C(C)(C)C)n2)n1,13.5% (inactive)
24,CC(C)NC(=O)N1CCN(c2ccncc2S(=O)(=O)N2CCCCC2)CC1,14.5% (inactive)
25,COc1ccc(-c2c(NC(=O)c3ccco3)oc3ccc(Cl)cc3c2=O)cc1,-18.1% (inactive)
26,O=C(CNC(=O)Cc1ccccc1)N=Nc1c(O)[nH]c2ccc(Br)cc12,37.6% (inactive)
